Results taken from PubChem BioAssay AID434973 (Sanford-Burnham Center for Chemical Genomics, 2010).
Screen size: about 330,000 compounds; about 4,900 (1.5%) were called active.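 The calls were made as follows: active = inhibition above about 50% at the single test dose (limit read from the data); inactive = the rest.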 The entries come from a sample that favours actives as a whole.

The compounds below were run against Sentrin-specific protease 7 (Homo sapiens) (UniProt Q9BQF6) (assay: SENP7 protease inhibitors, primary screen, biochemical, luminescence, uHTS (AID 434973;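 also: plate controls were DMSO with enzyme for no effect and no enzyme buffer wells for full effect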)). Conditions: recombinant SENP7, Z-RLRGG-aminoluciferin luminescence, 40 min; at 5 µM; active compounds read high.
In the case of `CC(C)C(=O)Nc1cccc(C(=O)Nc2ccc3c(c2)OCO3)c1`, the inhibition is reported as 34.3% (inactive).
`C=CCOc1ccc(/C=C/C(=O)OCC(=O)NC(C)c2ccc(F)cc2)cc1` (stereo not drawn) was tested, and the inhibition was -12.8% (inactive).
`N#C/C(C(=S)Nc1ccccc1)=C1/NN=C(N2CCOCC2)N1c1ccccc1` was tested, and the inhibition was -1.15% (inactive).
In the case of `CCOc1ccc(N/C=C/C(=O)c2cc(OC)c(OC)c(OC)c2)cc1`, the inhibition is reported as -14.5% (inactive).
For `CN(CC(=O)Nc1ccc(F)cc1)CC(=O)N1CCCCC1`, the inhibition was 4.6% (inactive).
For `COc1ccc(C/C(C)=N/NC(=O)c2cc(C)oc2C)cc1`, the inhibition was -5.26% (inactive).
In the case of `CC(C)C1C2=C(CC(C)(C)CC2=O)ON1c1ccccc1` (stereo not drawn), the inhibition is reported as 3.53% (inactive).
In the case of `Cc1c(Cl)c([N+](=O)[O-])nn1CCCC(=O)NC(C)c1ccccc1` (stereo not drawn), the inhibition is reported as -0.959% (inactive).
In the case of `O=C(/C=C/NCc1ccc(F)cc1)c1ccccc1`, the inhibition is reported as 7.34% (inactive).
For `CC1CCc2c(c3ccccc3[nH]c2=O)O1` (stereo not drawn), the inhibition was 4.43% (inactive).
In the case of `CCCC1CC(C)(C(=O)Cn2[nH]c(=O)ccc2=O)OC1=O` (stereo not drawn), the inhibition is reported as -0.683% (inactive).
`c1ccc2sc(NN=C3CCCC3)nc2c1` was tested, and the inhibition was 82.2% (active).
With `COc1ccc(OC)c2sc(NC(=O)C3COc4ccccc4O3)nc12` (stereo not drawn) the inhibition was -4.59% (inactive).
For `COc1ccccc1-c1nc(C(F)(F)F)c(OC)o1`, the inhibition was -6.4% (inactive).
`CC(C)n1cnc2c(NCc3ccccc3)cc(N[C@@H](CO)Cc3ccccc3)cc21` was tested, and the inhibition was 35.9% (inactive).
With `COc1ccc(/C=C2/S/C(=N/N=C3\CC4CCC3(C)C4(C)C)NC2=O)cc1` (stereo not drawn) the inhibition was -4.16% (inactive).
With `CC(=O)N1c2ccc(S(=O)(=O)N3CCCC(C(=O)Nc4ccc(C)cc4C)C3)cc2CC1C` (stereo not drawn) the inhibition was 7.52% (inactive).
In the case of `O=C(Nc1ccc2sc3ccccc3c(=O)c2c1)c1ccccc1Cl`, the inhibition is reported as 51.8% (active).
`C[C@@H](NC(=O)OC(C)(C)C)c1nnc(S(=O)(=O)Cc2ccccc2)o1` was tested, and the inhibition was -2.96% (inactive).
In the case of `CCC(=NC1CC(C)(C)NC(C)(C)C1)C1=C(O)CC(C)(C)CC1=O`, the inhibition is reported as -2.04% (inactive).
`COc1cc(/C=C(\C#N)c2nc3ccccc3[nH]2)ccc1O` was tested, and the inhibition was 93.7% (active).
For `Cc1ccc(CNC(=O)C2CCCN2C(=O)NCc2ccccc2)cc1` (stereo not drawn), the inhibition was -3.49% (inactive).
In the case of `Cc1nonc1NC(=O)c1oc2ccccc2c1C`, the inhibition is reported as -17.1% (inactive).
`CC[C@]1(C(=O)OC)[C@H]2C(=O)N(C)C(=O)[C@H]2[C@H]2CN(C)C(=NCc3ccccc3)N21` was tested, and the inhibition was 0.164% (inactive).
`Cc1ccc(S(=O)(=O)N2CCN(C(=O)c3ccc(-n4cncn4)c([N+](=O)[O-])c3)CC2)cc1` was tested, and the inhibition was 0.142% (inactive).
`O=C(Nc1ccccc1)c1ccc2c(c1)OCO2` was tested, and the inhibition was 88.5% (active).
`COc1ccc(C(CNCC(=O)Nc2ccccc2F)N(C)C)cc1` (stereo not drawn) was tested, and the inhibition was 2.72% (inactive).
For `O=C(Nc1ccccc1-c1nc2ccccc2[nH]c1=O)c1cccs1`, the inhibition was -0.595% (inactive).
In the case of `Cc1cc(NC(=O)C(C)SCC(=O)Nc2ccccc2N2CCCCC2)no1` (stereo not drawn), the inhibition is reported as 7.37% (inactive).
With `COc1ccc(S(=O)(=O)N2CCOC2CNC(=O)C(=O)NCc2ccc(F)cc2)cc1` (stereo not drawn) the inhibition was 2.2% (inactive).
For `COC(CNC(=O)c1ccc2c(c1)ncn2-c1cc(C)cc(C)c1)OC`, the inhibition was -3.05% (inactive).
With `O=C(Nc1ccccc1)c1cc2ccccc2[nH]1` the inhibition was 76% (active).
With `COc1cc(/C=C2\Oc3ccc(C#Cc4ccc(O)cc4)cc3C2=O)cc(OC)c1` the inhibition was -7.29% (inactive).
For `O=C(Nc1ccc(O)cc1)c1ccc(NC(=O)c2ccco2)cc1`, the inhibition was -10.1% (inactive).
In the case of `Cc1cc(Nc2ccc(Br)cc2)nc2ccccc12`, the inhibition is reported as 0.988% (inactive).
For `Cc1cc(=O)[nH]c(N/N=C/c2ccc3c(c2)OCCO3)n1`, the inhibition was 6.15% (inactive).
For `O=C1/C(=C/c2coc3ccc(O)cc3c2=O)SC(=S)N1c1ccccc1`, the inhibition was -27.4% (inactive).
`Cc1cc(NC(=O)C(C)N2C(=O)c3ccccc3S2(=O)=O)no1` (stereo not drawn) was tested, and the inhibition was 3.21% (inactive).
In the case of `COC(=O)[C@]1(Cc2ccccc2)N[C@H](CN(C)S(=O)(=O)c2ccc(F)cc2)[C@@H]2C(=O)N(Cc3ccccc3)C(=O)[C@@H]21`, the inhibition is reported as 1.87% (inactive).
In the case of `Cc1nn2cc(-c3ccc(Cl)cc3)cnc2c1Br`, the inhibition is reported as 88.2% (active).
`CN(CC(=O)Nc1ccc(Cl)cc1)CC(=O)Nc1cccc2ccccc12` was tested, and the inhibition was -3.2% (inactive).
`Cc1ccc(-c2nc3ccccc3[nH]2)cc1N` was tested, and the inhibition was 94.4% (active).
In the case of `O=C(NC(=O)c1ccccc1)Nc1ccccc1O`, the inhibition is reported as 55.8% (active).
With `CCC(=O)c1ccc(OCC(O)Cn2nc(C)c(C(C)=O)c2C)cc1` (stereo not drawn) the inhibition was 0.247% (inactive).
With `Cc1cnc(C(=O)OCC(=O)N2CCc3ccccc32)cn1` the inhibition was -1.46% (inactive).
With `O=c1onc(-c2c(F)cccc2F)n1-c1ccccc1Cl` the inhibition was -2.38% (inactive).
In the case of `CN(Cc1ccccc1)C(=O)c1cccc(C(=O)N(C)Cc2ccccc2)c1`, the inhibition is reported as 0.789% (inactive).
`CCOC(=O)c1cnc2[nH]c3ccccc3n2c1=O` was tested, and the inhibition was 83.7% (active).
With `COc1ccc(C(=O)NC2=NCCS2)c(OC)c1` the inhibition was 24.6% (inactive).
With `Cc1cccc(C(=O)N[C@H](C(=O)NCc2cccs2)C(C)C)c1` the inhibition was 2.96% (inactive).
For `COCn1c(C(O)c2ccccc2)cc2ccccc21` (stereo not drawn), the inhibition was 12.5% (inactive).
In the case of `CCn1cc(C(=O)N[C@@H](C)C(=O)NCCO)c(=O)c2cc3c(cc21)OCO3`, the inhibition is reported as -6.11% (inactive).
`CN1CCN(CCNC(=O)Nc2ccccc2[N+](=O)[O-])CC1` was tested, and the inhibition was -10.6% (inactive).
With `CC(=O)c1sc(NC(=O)c2ccc(C)cc2)nc1C` the inhibition was 71.5% (active).
`O=C(CSc1nnnn1-c1ccc(O)cc1)N1N=C(c2ccc3ccccc3c2)CC1c1ccccc1` (stereo not drawn) was tested, and the inhibition was 2.06% (inactive).
In the case of `Cc1ccc(-n2[nH]c(C)c(/C=N/NC(=O)c3cccc([N+](=O)[O-])c3)c2=O)cc1C`, the inhibition is reported as -1.05% (inactive).
`O=C(CC1C(=O)NCCN1CC(c1ccccc1)c1ccccc1)NCCc1cn[nH]c1` (stereo not drawn) was tested, and the inhibition was -0.769% (inactive).
For `COc1ccc(-c2cn3ccsc3n2)cc1`, the inhibition was 58.5% (active).
